Experimental data published in PubChem BioAssay AID488969 (Vanderbilt High Throughput Screening Facility, 2010).
In all, about 110,000 compounds were measured (“z-score”: median about -0.1, highest 2% from about 2 on). For the sample, the highest values were picked, then their nearest neighbours and some compounds at random. The source made the active and inactive calls.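 How the source made its calls: active means z-score in the third read window above 3 or below -3; inactive means the rest.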

Molecular target: Metabotropic glutamate receptor 8 (Rattus norvegicus) (UniProt P70579)
Assay: rat mGluR8 modulators via GIRK flux, primary screen, cell-based, thallium flux, HTS (AID 488969)
Conditions: HEK293 rat mGluR8, GIRK (G protein-gated inwardly rectifying potassium channel) thallium flux, FluoZin2; at 10 µM; stronger effect = higher value; submaximal glutamate (EC20) added with thallium

Metabotropic glutamate receptor 8 (Rattus norvegicus), sequence (P70579 whole entry, looked up): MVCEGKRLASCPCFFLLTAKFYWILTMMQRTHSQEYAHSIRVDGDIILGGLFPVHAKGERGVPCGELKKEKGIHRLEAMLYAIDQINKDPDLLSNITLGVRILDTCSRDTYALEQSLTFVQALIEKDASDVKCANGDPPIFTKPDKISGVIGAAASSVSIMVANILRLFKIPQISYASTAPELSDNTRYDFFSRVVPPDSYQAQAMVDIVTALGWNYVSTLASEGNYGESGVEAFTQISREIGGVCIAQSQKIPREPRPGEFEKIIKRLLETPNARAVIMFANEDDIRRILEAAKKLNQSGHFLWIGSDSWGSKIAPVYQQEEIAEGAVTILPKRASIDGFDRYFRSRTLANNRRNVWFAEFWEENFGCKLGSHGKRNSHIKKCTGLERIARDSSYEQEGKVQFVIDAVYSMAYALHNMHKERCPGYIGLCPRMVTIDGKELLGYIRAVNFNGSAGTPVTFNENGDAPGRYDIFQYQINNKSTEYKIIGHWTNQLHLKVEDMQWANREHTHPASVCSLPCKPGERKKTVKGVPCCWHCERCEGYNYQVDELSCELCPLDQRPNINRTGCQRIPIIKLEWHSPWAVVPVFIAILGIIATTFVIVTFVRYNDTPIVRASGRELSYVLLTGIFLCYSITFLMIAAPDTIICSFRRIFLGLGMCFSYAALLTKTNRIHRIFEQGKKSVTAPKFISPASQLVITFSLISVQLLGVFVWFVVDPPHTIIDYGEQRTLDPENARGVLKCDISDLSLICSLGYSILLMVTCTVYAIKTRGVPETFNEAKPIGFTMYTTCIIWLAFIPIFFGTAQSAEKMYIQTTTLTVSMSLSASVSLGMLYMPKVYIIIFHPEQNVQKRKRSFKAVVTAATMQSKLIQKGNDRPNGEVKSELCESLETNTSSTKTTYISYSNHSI

Row | SMILES | z-score
1 | CCOC(=O)N1CCC(NCCNC(=O)c2ccccc2)CC1 | 0.292
2 | S=C(Nc1ccccc1)Nc1nc2ccccc2n1CCOc1ccc(Br)cc1 | 1.24
3 | CC(C)NC(=S)N/N=C/C1=CCC2CC1C2(C)C (centres undefined) | -0.69
4 | CCOc1[nH]n(-c2ccccc2)c(=O)c1C=Nc1ccc(Cl)cc1 | 0.655
5 | CSCSC1=C(C#N)C(c2ccc(Cl)cc2)C(C(C)=O)=C(C)N1 (centres undefined) | 3.87 (active)
6 | COc1cccc(C2CC(c3ccc(F)cc3)Nc3nc(N)nn32)c1 (centres undefined) | 0.0383
7 | CCOc1ccc2nc(SCC(=O)c3ccccc3)sc2c1 | 0.303
8 | CC1(C)Cc2c(sc3[nH]c(=S)n(Cc4ccccc4)c(=O)c23)CO1 | 14.5 (active)
9 | CSC1=NSC2=NC(=O)/C(=C/c3coc4ccccc4c3=O)C(=N)N12 | 10.4 (active)
10 | Cc1cccc(-n2c(-c3csc(C)c3C)n[nH]c2=S)c1 | 0.00757
11 | CC(C)(C)NC(=O)c1cc(Cl)ccc1[N+](=O)[O-] | -0.172
12 | CCOC(=O)c1c(C)[nH]c(C2=NNC(=Nc3ccccc3OC)SC2)c1C | -0.32
13 | CN(C)C(=O)CN(c1ccc2c(c1)OCO2)S(C)(=O)=O | -0.0253
14 | COc1cc(/C=N/NC(=O)c2ccc([N+](=O)[O-])cc2Cl)cc(Br)c1O | 0.0738
15 | COc1ccc2[nH]c(C)c(CCN3C(=O)C4C5C=CC(C5)C4C3=O)c2c1 (centres undefined) | -0.454
16 | CC(C)(C)n1nc2c(c1NC(=O)c1ccco1)CS(=O)C2 (centres undefined) | 0.0777
17 | Cc1cc(C)cc(C(=O)NCC(=O)OCC(=O)N2c3ccccc3NC(=O)C2(C)C)c1 | -0.138
18 | COC(=O)COc1ccc(S(=O)(=O)N2CCc3ccccc3C2)cc1 | -0.687
19 | O=C(NC(=S)N1CCCc2ccccc21)c1ccc([N+](=O)[O-])cc1 | 14.7 (active)
20 | CC(C)(C)S(=O)c1cccs1 (centres undefined) | 0.555
21 | CC(C)n1c(-c2ccccc2F)n[nH]c1=S | 0.0711
22 | CC(=O)Nc1ccc(C(=O)N/N=C/c2cccnc2)cc1 | -0.709

Row | SMILES | z-score
23 | Cc1sc2ncnc(SCC(=O)NCC(C)C)c2c1C | -0.208
24 | COCc1ccc(O)c2ncccc12 | -0.0472
25 | O=C(CNC(=O)c1cccc(F)c1)N/N=C/c1cc(Br)ccc1OC(=O)/C=C/c1ccco1 | 2.46
26 | COc1cc(C)nc(OCCNS(=O)(=O)c2cc(C)ccc2C)n1 | 0.217
27 | CC(C)(C)C1CCc2c(C(=O)NNC(=O)/C=C/C(=O)O)csc2C1 (centres undefined) | -0.42
28 | C=CCSc1nnc(Cc2cc(=O)[nH]c(=O)[nH]2)n1-c1cc(C)ccc1C | -0.111
29 | CC(C)NC(=O)/C(=C/c1ccco1)c1ccccc1 | 2.43
30 | CC(C)CC(NC(=O)c1ccc(Cl)cc1Cl)C(=O)O (centres undefined) | -0.413
31 | N#Cc1c(NC(=O)CSc2nc(-c3ccccc3)cc(C(F)(F)F)n2)sc2c1CCC2 | 0.0217
32 | CCOc1ccc2nc(N3C(=O)/C(=C/c4ccc(Cl)cc4)NC3=S)sc2c1 | 1.05
33 | Cn1c(=O)c2c(nc(CN3CCc4ccccc4C3)n2CC(=O)c2ccccc2)n(C)c1=O | -0.969
34 | CC1CN(Cc2ccccn2)CCC1=O (centres undefined) | -0.215
35 | CCC1CCCCN1C(=O)CSc1nnc(-c2cccs2)o1 (centres undefined) | 0.801
36 | CCCC(=O)n1nc(-c2cccnc2)nc1N | 0.575
37 | O=C(CSc1nc(-c2ccco2)cc(C(F)(F)F)n1)NCCc1ccccc1 | 0.104
38 | COc1ccc(S(=O)(=O)Nc2ccccc2C(=O)NCc2ccco2)cc1 | -0.614
39 | Cc1c(C#N)c2ncn(Cc3ccccn3)c(=O)c2n1-c1ccccc1 | -0.89
40 | O=C(CCn1c(=S)[nH]c2ccccc2c1=O)N1CCOCC1 | 0.695
41 | COc1ccc(C2C(C(N)=O)=C(C)Nc3nc(-c4ccccc4OC)nn32)cc1OC (centres undefined) | 0.317
42 | Cc1c(Cl)cccc1-c1ccc(/C=N/n2cnnc2)o1 | -0.29
43 | Cc1ccc(S(=O)(=O)NCc2c(-c3ccccc3)c3cc(Cl)ccc3[nH]c2=O)cc1 | -0.178
44 | Cc1ccc(/C=C(\C#N)c2nc3ccccc3[nH]2)s1 | -0.0719

Row | SMILES | z-score
45 | O=C(COC(=O)CCCSc1nc2ccccc2[nH]1)NC(=O)NC1CCCC1 | -0.664
46 | O=C(NCc1ccc2c(c1)OCO2)C1CCCN1C(=O)Nc1cccc(F)c1 (centres undefined) | 0.725
47 | C=C(C)c1cccc(C(C)(C)NC(=O)N2CC(C)OC(C)C2)c1 (centres undefined) | -0.0325
48 | CCN(CC)C(=O)c1ccc(C)c(Br)c1 | -0.37
49 | O=C(CSc1ccccc1)N(c1ccc(Br)cc1)c1nccs1 | 9.08 (active)
50 | CCOC(=O)c1cc(CC)sc1NC(=O)c1ccc(N2C(=O)CCC2=O)cc1 | -0.383
51 | Cc1ccc2c(c1)CCCN2C(=O)c1ccncc1 | 0.255
52 | CN(C)S(=O)(=O)N(CC(=O)Nc1cccc(F)c1)c1ccccc1 | 0.587
53 | Cc1ccc2c(Cl)cc(Cl)c(OCC(=O)Nc3ccc(C)c(S(=O)(=O)N(C)C)c3)c2n1 | 2.31
54 | CCC1CCCN1Cn1cnc2c([nH]c3ccc(OC)cc32)c1=O (centres undefined) | 6.77 (active)
55 | Cn1c(C(=O)NCCN2CCCCCC2)cc2c(=O)n(C)c3ccccc3c21 | 1.86
56 | O=[N+]([O-])c1ccc(/C=N/NC(=S)Nc2ccccc2)o1 | 2.92
57 | CCOC(=O)C1CCN(C(=O)NC23CC4CC(CC(C4)C2)C3)CC1 | 3.31 (active)
58 | COc1ccc2sc3ccccc3c(=O)c2c1 | -0.213
59 | O=C(CSc1cccc2cccnc12)OCC(=O)c1ccc(Br)cc1 | -0.113
60 | O=C(Nc1nnc(C2CC2)o1)c1ccc(S(=O)(=O)N2CCCc3ccccc32)cc1 | 1.85
61 | O=C(Cn1c(CC(=O)N2CCOCC2)nc2ccccc21)Nc1ccc2c(c1)OC(F)(F)O2 | 1.15
62 | Cn1c(SCC(=O)NCc2ccc3c(c2)OCO3)nnc1-c1c[nH]c2ccccc12 | -0.821
63 | Fc1cccc(NC(=S)Nc2ccc(Br)cc2)c1 | 0.843
64 | CC(C)(Oc1ccc(Cl)cc1)C(=O)N1CCN(c2ccccn2)CC1 | -0.0555
65 | COc1ccc(C(=O)N(C(C)C)C(C)C)c(OC)c1 | 0.14
66 | CN1CCN(CCCNC(=O)c2ccc(CSCc3cccc(Cl)c3)o2)CC1 | 1.35

Row | SMILES | z-score
67 | CC(=O)C1=C(c2ccccc2)OC(N)=C(C#N)C1c1ccc(O)cc1 (centres undefined) | -0.487
68 | O=C(CSc1ncn(-c2ccccc2)n1)Nc1ccc(Br)cn1 | -0.314
69 | CCOC(=O)/C(C#N)=C/C1=C(N2CCCC2)CC(C)(CC)OC1 (centres undefined) | -0.501
70 | CC(C)c1nc(N2CCCC2)c(C#N)c2c1CCCC2 | 0.908
71 | S=C(NCc1cccs1)Nc1ccc(Cl)cc1 | 0.118
72 | CC(C)CCNC1=CC(=O)CC(c2ccccc2)C1 (centres undefined) | 2.1
73 | CCOC(=O)Cc1csc(NC(=S)NC(=O)c2ccc(Cl)cc2)n1 | 2.1
74 | CCn1c(SCC(=O)Nc2ccc(C(=O)OC)cc2)nc2cccnc21 | -0.121
75 | CCc1ccc2nc(N3C(=O)C(O)=C(C(=O)c4ccco4)C3c3cccs3)sc2c1 (centres undefined) | -1.1
76 | COc1cc(C(=O)CSc2nncn2C)cc(OC)c1OC | -0.245
77 | Cc1ccccc1C(=O)Oc1cccc(Nc2ncnc3ccccc23)c1 | -1.4
78 | CCOc1ccc(NC(=S)N/N=C(\C)Cc2ccc(OC)cc2)cc1 | 1.35
79 | O=C1CC(c2ccccc2)CN1S(=O)(=O)c1ccccc1 (centres undefined) | 0.00794
80 | COc1cccc(C2=NOC(C(=O)Nc3cccc(C(C)=O)c3)C2)c1OC (centres undefined) | 0.301
81 | COC(=O)c1sccc1NC(=O)CSc1ccc(Cl)cc1 | 0.289
82 | CCc1nc(C)cn1S(=O)(=O)c1cc(Cl)c(OC)cc1Cl | 2.99
83 | CCc1nc(SCC(=O)Nc2cc(C)on2)c2c(C)c(C)sc2n1 | -0.346
84 | CCOC(=O)CC12CN3CN(C1)CC(CC(=O)OCC)(C3)C2=O | -0.0089
85 | COC(=O)c1sccc1NC(=O)c1c(C)cc(=O)oc1C | -0.28
86 | CC(C)C(C)(C#N)NC(=O)CSc1ncnc2sc(-c3ccccc3)cc12 (centres undefined) | 4.81 (active)
87 | CC(C)c1nc(=S)c2ccccc2[nH]1 | 13.7 (active)
88 | COc1ccc(N(CC(=O)Nc2nc3ccc(C)cc3s2)S(=O)(=O)c2c(C)nn(C)c2C)cc1 | 2.44

Row | SMILES | z-score
89 | S=c1[nH]nc(-c2ccc3ccccc3n2)n1-c1ccccc1Cl | 0.0824
90 | C/C(Cc1ccccc1)=N\NC(=O)c1ccc(F)cc1 | 0.49
91 | CCC(=O)Nc1nnc(C)s1 | 0.946
92 | Cc1noc(C)c1CSCC(=O)NC1=NCCS1 | -0.333
93 | O=C(COc1ccc(Cl)cc1Cl)OCC(=O)N1CCCc2ccccc21 | -0.0629
94 | Nc1ccccc1SCC(=O)Nc1ccc(N2CCOCC2)cc1 | 2.53
95 | Cc1cc(C)n(-c2nc3ccccc3nc2N2CCN(C(=O)c3ccc(Cl)cc3)CC2)n1 | -1.16
96 | Cc1ccccc1Nc1nc2ccccc2s1 | 0.103
97 | CC(=O)NC(CC(=O)Nc1cccc(S(=O)(=O)N2CCCCC2)c1)c1ccccc1 (centres undefined) | 0.132
98 | COc1cc(C#CC#CCN2CCCCC2)ccc1O | 2.82
99 | NC(=O)c1sc2nc(-c3ccco3)ccc2c1N | -0.321
100 | CCOC(=O)c1c(C)n(C)c2ccc(O)c(CN(CC)CC)c12 | -2.05
101 | Cc1ccc(NC2=C(Cl)C(=O)OC2NC(=O)c2ccccc2)cc1 (centres undefined) | -0.201
102 | CCn1c(-c2csc3c2CCC(C)C3)n[nH]c1=S (centres undefined) | 1.49
103 | O=C1CCCC2=C1C(c1ccncc1)c1c(nc(SCc3ccccc3)[nH]c1=O)N2 (centres undefined) | -1.55
104 | CN1C(=O)c2cccc(N(C)C)c2C1=O | -0.183
105 | COc1cc(C(=O)Nc2ccc(Oc3ncnc4sc(-c5ccccc5)cc34)cc2)cc(OC)c1OC | 0.344
106 | Cc1cc(C)n2nc(C(=O)OCC(=O)c3cc(C)n(C)c3C)nc2n1 | -0.164
107 | C/C(N)=C(/C#N)C(=O)CSc1nc2ccccc2c(=O)n1CCCO | -0.389
108 | Cc1cccc(C(=O)/C=C2/c3ccccc3CC(C)(C)N2C)c1 | -0.509
109 | Cn1nnc2cc(NC(=O)N3CCN(c4ccccn4)CC3)ccc21 | 0.387
